Experimental findings from PubChem BioAssay (NCI) are described below.

Each structure is given as a SMILES string. Compounds without any hit were thinned out: in the full panel of roughly 83,000, 20% have a hit.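 48-hour exposure, single concentration, 96-well plates; percent growth endpoint where 0 means no net growth. Active: below 10.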 A number with no mark means an inactive call. Calls of active or inactive are those of the source.

Some test systems named below: T-47D breast; BT-549 breast; MDA-MB-435 melanoma; SW-620 colon; MCF7 breast; HCT-116 colon; HCC-2998 colon; KM12 colon.
Common to all, as to experiment: NCI-60 one-dose screen, 48 h (100 = growth as untreated, 0 = no growth, -100 = all killed)
Common to all, as to conditions: 10 µM unless noted

For `C=C(C)[C@@H]1CCC[C@]2(COS(=O)(=O)c3ccc(C)cc3)CC[C@]3(C)[C@@H](CC[C@@H]4[C@@]5(C)CCCNC(C)(C)[C@@H]5CC[C@]43C)[C@@H]12`, the growth was 59.6% with T-47D breast; 83.7% with BT-549 breast; -25.3% (active) with MDA-MB-435 melanoma; -69.4% (active) with SW-620 colon; -32.6% (active) in the assay on MCF7 breast; -82.8% (active) with HCT-116 colon. Besides, the growth in the assay with HCC-2998 colon was -75.8% (active); in the assay on KM12 colon, -25.2% (active).
As to `Cc1[nH]c(C(=O)Nc2ccccc2OC2CCNCC2)c(Cl)c1Cl`, the growth in the assay with T-47D breast is -4.05% (active); in the assay on BT-549 breast it was 74.2%; with MDA-MB-435 melanoma it was -40.3% (active); with SW-620 colon, 1.77% (active); with MCF7 breast, -45% (active); in the assay on HCT-116 colon, 4.55% (active). The growth is 43.2% in the assay with HCC-2998 colon and 32.8% in the assay with KM12 colon.
`C/C(=N\O)c1ccc(Cl)cc1`: the growth in the assay on T-47D breast is 110%; in the assay on BT-549 breast, 96%; in the assay on MDA-MB-435 melanoma it was 112%; with SW-620 colon it was 99.9%; in the assay with MCF7 breast it was 101%; with HCT-116 colon, 97.5%. Further, the results for the growth in the assay on HCC-2998 colon and with KM12 colon were 95.9% and 118%, respectively.
Turning to `COC(=O)/C=C1/SC(=Nc2cccc(OC)c2)N(CCc2c[nH]c3ccc(O)cc23)C1=O`, the growth with T-47D breast was 42.2%; in the assay with BT-549 breast it was 33.1%; in the assay on MDA-MB-435 melanoma, 23.5%; with SW-620 colon, 56.1%; in the assay on MCF7 breast it was 20.4%; in the assay on HCT-116 colon, 34.3%. Besides, the growth in the assay on HCC-2998 colon is 65.1%; with KM12 colon, 53.5%.
For `C=C1C(=O)O[C@H]2[C@H]1CC/C(Cn1cc(-c3ccccc3)nn1)=C\CC[C@@]1(C)O[C@@H]21`, the growth in the assay on T-47D breast is -38% (active); with BT-549 breast, -61.1% (active); in the assay on MDA-MB-435 melanoma, -21.5% (active); in the assay with SW-620 colon it was -79.1% (active); in the assay with MCF7 breast, -60.1% (active); with HCT-116 colon, -67.1% (active). Also, the results for the growth in the assay with HCC-2998 colon and in the assay with KM12 colon were 5.21% (active) and 56%, respectively.
In the case of `COc1cc(-c2csc(NC(=O)c3ccc(N4CCOCC4)c(C(F)(F)F)c3)n2)cc(OC)c1OC`, the growth in the assay on T-47D breast was -5.81% (active); in the assay on BT-549 breast it was -7.47% (active); in the assay with MDA-MB-435 melanoma, 35.1%; with SW-620 colon, 48.9%; in the assay on MCF7 breast, 19.2%; with HCT-116 colon, 16%. Also, the figures for the growth with HCC-2998 colon and in the assay with KM12 colon were 60.2% and 16.9%, respectively.
In the case of `O=C(CSc1oc(-c2ccccc2)nc1S(=O)(=O)c1ccccc1)Nc1ccc(F)cc1`, the growth was 69.8% in the assay on T-47D breast; 78.4% in the assay with BT-549 breast; 94.8% with MDA-MB-435 melanoma; 96.5% in the assay with SW-620 colon; 92.6% in the assay with MCF7 breast; 52.6% in the assay with HCT-116 colon. Moreover, the growth is 104% in the assay with HCC-2998 colon and 86.6% with KM12 colon.
`CCOC(=O)c1cc2c(n1Cc1cc(OC)c(OC)c(OC)c1)-c1nc(N)sc1CCC2`: the growth with T-47D breast was 43.3%; in the assay on BT-549 breast, 51.2%; in the assay on MDA-MB-435 melanoma, -38.7% (active); in the assay on SW-620 colon, 43.4%; in the assay with MCF7 breast, 27.6%; in the assay with HCT-116 colon, 34.1%. The growth in the assay on HCC-2998 colon is 73.1%; in the assay on KM12 colon, 30.8%.
Regarding `CCCCn1c(=O)[nH]c(N)c([C@@H]2c3c([nH]c(=O)n(CCCC)c3=O)Oc3ccc4ccccc4c32)c1=O`, the growth in the assay on T-47D breast is 81.1%; in the assay with BT-549 breast, 46.9%; with MDA-MB-435 melanoma, 5.95% (active); with SW-620 colon, -67.9% (active); in the assay with MCF7 breast it was 46%; in the assay on HCT-116 colon it was -26.3% (active). The results for the growth with HCC-2998 colon and in the assay with KM12 colon were 83.3% and -44.1% (active), respectively.
In the case of `CC1CCc2c(C(=O)Nc3ncc(Cc4cccc([N+](=O)[O-])c4)s3)csc2C1` (stereo not drawn), the growth in the assay on T-47D breast is 27.8%; with BT-549 breast it was 46.6%; in the assay with MDA-MB-435 melanoma, -42% (active); in the assay with SW-620 colon, 23.3%; with MCF7 breast it was 17.1%; with HCT-116 colon, 19%. The growth in the assay on HCC-2998 colon is 41.2%; with KM12 colon, 18.2%.
As for `COc1cc2oc(-c3cccc(NC(=O)c4ccccc4)c3)cc(=O)c2c(OC)c1OC`, the growth in the assay on T-47D breast was 50.2%; in the assay on BT-549 breast, 74.1%; in the assay with MDA-MB-435 melanoma, 80.7%; in the assay with SW-620 colon, 91.5%; in the assay with MCF7 breast it was 77.3%; in the assay on HCT-116 colon, 67.7%. Moreover, the growth was 87.8% with HCC-2998 colon and 64.4% in the assay on KM12 colon.
For the compound `COC(=O)[C@]12CCC(C)(C)C[C@H]1[C@H]1/C(=N/OCCc3nn[nH]n3)C[C@@H]3[C@@]4(C)CC[C@H](OC(C)=O)C(C)(C)[C@@H]4CC[C@@]3(C)[C@]1(C)CC2`, the growth in the assay with T-47D breast was 26%; in the assay with BT-549 breast, 34.9%; in the assay with MDA-MB-435 melanoma, 31.4%; in the assay with SW-620 colon it was 41.9%; in the assay with MCF7 breast, 20.9%; with HCT-116 colon, 24.7%. For the same compound, the figures for the growth in the assay with HCC-2998 colon and with KM12 colon were 54.7% and 36.5%, respectively.
Turning to `N=C(N)c1ccc(-c2ccc(-c3ccccc3)o2)cc1`, the growth in the assay on T-47D breast was -46% (active); with BT-549 breast it was 40.8%; in the assay with MDA-MB-435 melanoma, -91.2% (active); with SW-620 colon, -75.7% (active); in the assay on MCF7 breast it was -57.2% (active); in the assay with HCT-116 colon it was -100% (active). Moreover, the values for the growth with HCC-2998 colon and with KM12 colon were -74.5% (active) and -80.3% (active), respectively.
Turning to `COc1ccc(C2=Nc3c(N)nc(N)nc3NC(c3cccc(Nc4ccnc5cc(C(F)(F)F)ccc45)c3)C2)cc1` (stereo not drawn), the growth was 93% in the assay on T-47D breast; 107% in the assay with BT-549 breast; 10.1% with MDA-MB-435 melanoma; 50.4% in the assay on SW-620 colon; 37.7% with MCF7 breast; 37.9% in the assay with HCT-116 colon. The growth in the assay with HCC-2998 colon was 72.2%; with KM12 colon it was 40.4%.
`N#CSc1c[nH]c2cccc(/C=C/C(=O)/C=C(/C=C/c3cccc4[nH]cc(SC#N)c34)OB(F)F)c12`: the growth in the assay with T-47D breast is 9.55% (active); with BT-549 breast, -25.3% (active); with MDA-MB-435 melanoma it was -74.7% (active); in the assay on SW-620 colon it was -35% (active); in the assay with MCF7 breast it was -22.6% (active); in the assay on HCT-116 colon, -88.5% (active). In addition, the growth is -32.7% (active) in the assay on HCC-2998 colon and 11.7% in the assay on KM12 colon.
On to `CN(C)S(=O)(=O)c1cccc(C(=O)Nc2nc(-c3ccc(F)c(F)c3)cs2)c1`, for which the growth with T-47D breast is 19.7%; in the assay with BT-549 breast, 52.5%; in the assay on MDA-MB-435 melanoma, 83.3%; with SW-620 colon, 93.9%; in the assay on MCF7 breast, 48.4%; with HCT-116 colon it was 57.6%. Also, the figures for the growth in the assay on HCC-2998 colon and in the assay on KM12 colon were 88.1% and 97.4%, respectively.
